Source: PMC7862700, “An all-to-all approach to the identification of sequence-specific readers for epigenetic DNA modifications on cytosine”

Experiments:
Test in all cases: DAPPL (digital affinity profiling via proximity ligation, sequencing); 10 mM Tris-HCl pH 7.5, 50 mM NaCl, 1 mM DTT, 4% glycerol, room temperature, 30 min; GST-TFs on glutathione beads, 16-mer random dsDNA library, 0.1% formaldehyde crosslink after washing; high values mean tight binding
FEV = target: T1, FEV (Homo sapiens, UniProt Q99581 1-238); settings: protein: recombinant; tags: N-terminal GST; dsDNA, one strand shown
T1 sequence: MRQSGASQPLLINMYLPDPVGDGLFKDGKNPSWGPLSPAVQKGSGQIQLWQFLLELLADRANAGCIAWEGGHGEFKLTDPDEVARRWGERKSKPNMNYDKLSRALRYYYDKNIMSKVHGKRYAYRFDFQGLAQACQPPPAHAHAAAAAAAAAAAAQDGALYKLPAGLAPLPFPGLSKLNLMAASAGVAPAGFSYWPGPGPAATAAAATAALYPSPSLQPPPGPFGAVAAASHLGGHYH
Procedure, shortened: (§1)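 Binding signal is each hexamer's read frequency for a factor divided by its frequency in the tag-only sample. The factors were GST-fused human transcription factors from yeast, captured on glutathione beads, DNA-barcoded and pooled with that sample. Pools were incubated with 200 nmole of a random double-stranded 16-mer DNA library in Tris/NaCl/DTT/glycerol buffer at room temperature for 30 min, then washed, crosslinked with 0.1% formaldehyde, proximity-ligated with BsaI/T4 ligase (1 h, 37 °C), PCR-amplified and sequenced on an Illumina NextSeq500.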

ETV5 = ETV5 (Homo sapiens, UniProt P41161 1-510); settings: protein: recombinant; tags: N-terminal GST; dsDNA, one strand shown
Procedure, shortened: as §1

HSF1 = HSF1 (Homo sapiens, UniProt Q00613 1-529); settings: protein: recombinant; tags: N-terminal GST; chain copies: 3; dsDNA, one strand shown
Procedure, shortened: as §1

SPIC = target: T2, SPIC (Homo sapiens, UniProt Q8N5J4 1-248); settings: protein: recombinant; tags: N-terminal GST; dsDNA, one strand shown
T2 sequence: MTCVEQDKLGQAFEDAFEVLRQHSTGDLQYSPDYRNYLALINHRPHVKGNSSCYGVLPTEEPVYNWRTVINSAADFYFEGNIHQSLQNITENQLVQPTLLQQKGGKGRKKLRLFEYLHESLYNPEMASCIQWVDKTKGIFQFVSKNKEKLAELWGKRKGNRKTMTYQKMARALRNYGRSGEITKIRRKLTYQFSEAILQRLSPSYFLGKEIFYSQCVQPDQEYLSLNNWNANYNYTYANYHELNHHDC
Procedure, shortened: as §1

ELF4 = ELF4 (Homo sapiens, UniProt Q99607 1-663); settings: protein: recombinant; tags: N-terminal GST; dsDNA, one strand shown
Procedure, shortened: as §1

ELK4 = target: T3, ELK4 (Homo sapiens, UniProt P28324-2 1-405); settings: protein: recombinant; tags: N-terminal GST; dsDNA, one strand shown
T3 sequence: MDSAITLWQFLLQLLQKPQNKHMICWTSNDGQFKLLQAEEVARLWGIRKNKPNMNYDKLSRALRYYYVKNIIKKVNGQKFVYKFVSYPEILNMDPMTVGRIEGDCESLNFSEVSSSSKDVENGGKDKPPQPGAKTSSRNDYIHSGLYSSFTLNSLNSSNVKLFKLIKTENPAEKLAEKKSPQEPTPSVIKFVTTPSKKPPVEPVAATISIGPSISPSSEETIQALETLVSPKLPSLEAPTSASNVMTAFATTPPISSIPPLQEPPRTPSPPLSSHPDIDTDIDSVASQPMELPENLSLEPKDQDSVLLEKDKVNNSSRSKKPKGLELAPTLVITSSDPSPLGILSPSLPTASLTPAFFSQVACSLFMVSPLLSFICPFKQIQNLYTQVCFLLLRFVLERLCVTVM
Procedure, shortened: as §1

ETV2 = target: T4, ETV2 (Homo sapiens, UniProt O00321 1-342); settings: protein: recombinant; tags: N-terminal GST; dsDNA, one strand shown
T4 sequence: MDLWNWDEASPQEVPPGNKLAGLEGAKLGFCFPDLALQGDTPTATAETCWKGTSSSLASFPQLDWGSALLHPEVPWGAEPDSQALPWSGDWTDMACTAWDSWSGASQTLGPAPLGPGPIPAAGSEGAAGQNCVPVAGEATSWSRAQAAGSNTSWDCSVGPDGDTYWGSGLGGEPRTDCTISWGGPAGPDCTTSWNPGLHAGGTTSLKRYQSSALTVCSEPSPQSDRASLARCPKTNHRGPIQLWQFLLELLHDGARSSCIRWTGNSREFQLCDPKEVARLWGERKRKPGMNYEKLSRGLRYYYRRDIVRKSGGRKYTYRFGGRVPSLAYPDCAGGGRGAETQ
Procedure, shortened: as §1

ELF3 = target: T5, ELF3 (Homo sapiens, UniProt P78545 1-371); settings: protein: recombinant; tags: N-terminal GST; dsDNA, one strand shown
T5 sequence: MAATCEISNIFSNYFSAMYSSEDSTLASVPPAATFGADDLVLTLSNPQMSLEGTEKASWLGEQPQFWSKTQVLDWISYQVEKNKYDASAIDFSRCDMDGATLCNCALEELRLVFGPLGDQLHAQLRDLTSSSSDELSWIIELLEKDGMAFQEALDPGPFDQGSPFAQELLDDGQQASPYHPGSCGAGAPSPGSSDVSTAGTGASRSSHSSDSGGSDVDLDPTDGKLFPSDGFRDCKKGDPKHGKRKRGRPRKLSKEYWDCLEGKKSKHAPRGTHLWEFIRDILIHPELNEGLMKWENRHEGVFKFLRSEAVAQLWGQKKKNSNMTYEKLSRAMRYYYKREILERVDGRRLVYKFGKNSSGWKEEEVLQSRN
Procedure, shortened: as §1

CRX = CRX (Homo sapiens, UniProt O43186 1-299); settings: protein: recombinant; tags: N-terminal GST; dsDNA, one strand shown
Procedure, shortened: as §1

ETV1 = ETV1 (Homo sapiens, UniProt P50549 1-477); settings: protein: recombinant; tags: N-terminal GST; dsDNA, one strand shown
Procedure, shortened: as §1

ERF = target: T6, ERF (Homo sapiens, UniProt P50548 1-548); settings: protein: recombinant; tags: N-terminal GST; dsDNA, one strand shown
T6 sequence: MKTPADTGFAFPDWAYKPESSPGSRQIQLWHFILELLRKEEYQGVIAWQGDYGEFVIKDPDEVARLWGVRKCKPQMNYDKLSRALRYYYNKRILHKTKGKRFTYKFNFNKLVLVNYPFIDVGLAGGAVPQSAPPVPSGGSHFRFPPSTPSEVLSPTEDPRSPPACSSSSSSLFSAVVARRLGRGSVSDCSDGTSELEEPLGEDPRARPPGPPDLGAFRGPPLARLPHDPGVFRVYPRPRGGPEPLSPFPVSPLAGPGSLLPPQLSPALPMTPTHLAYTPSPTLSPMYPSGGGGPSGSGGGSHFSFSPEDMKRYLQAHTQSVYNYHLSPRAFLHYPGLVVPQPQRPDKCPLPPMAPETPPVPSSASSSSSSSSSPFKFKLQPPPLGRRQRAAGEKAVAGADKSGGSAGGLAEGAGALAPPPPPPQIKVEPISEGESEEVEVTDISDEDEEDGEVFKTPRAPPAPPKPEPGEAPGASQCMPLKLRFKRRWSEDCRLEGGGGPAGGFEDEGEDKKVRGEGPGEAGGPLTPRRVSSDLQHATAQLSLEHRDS
Procedure, shortened: as §1

ETV3L = target: T7, ETV3L (Homo sapiens, UniProt Q6ZN32 1-361); settings: protein: recombinant; tags: N-terminal GST; dsDNA, one strand shown
T7 sequence: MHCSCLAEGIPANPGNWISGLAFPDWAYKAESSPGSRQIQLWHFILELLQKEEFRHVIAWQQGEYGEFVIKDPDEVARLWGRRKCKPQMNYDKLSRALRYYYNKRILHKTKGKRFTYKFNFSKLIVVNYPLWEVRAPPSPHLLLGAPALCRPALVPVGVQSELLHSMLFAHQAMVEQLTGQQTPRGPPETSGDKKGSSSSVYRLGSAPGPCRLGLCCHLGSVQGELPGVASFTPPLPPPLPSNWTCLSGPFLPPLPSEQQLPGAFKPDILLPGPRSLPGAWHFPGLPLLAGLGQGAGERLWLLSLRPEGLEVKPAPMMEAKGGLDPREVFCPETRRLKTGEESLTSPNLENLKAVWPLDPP
Procedure, shortened: as §1

ETS2 = target: T8, ETS2 (Homo sapiens, UniProt P15036 1-469); settings: protein: recombinant; tags: N-terminal GST; dsDNA, one strand shown
T8 sequence: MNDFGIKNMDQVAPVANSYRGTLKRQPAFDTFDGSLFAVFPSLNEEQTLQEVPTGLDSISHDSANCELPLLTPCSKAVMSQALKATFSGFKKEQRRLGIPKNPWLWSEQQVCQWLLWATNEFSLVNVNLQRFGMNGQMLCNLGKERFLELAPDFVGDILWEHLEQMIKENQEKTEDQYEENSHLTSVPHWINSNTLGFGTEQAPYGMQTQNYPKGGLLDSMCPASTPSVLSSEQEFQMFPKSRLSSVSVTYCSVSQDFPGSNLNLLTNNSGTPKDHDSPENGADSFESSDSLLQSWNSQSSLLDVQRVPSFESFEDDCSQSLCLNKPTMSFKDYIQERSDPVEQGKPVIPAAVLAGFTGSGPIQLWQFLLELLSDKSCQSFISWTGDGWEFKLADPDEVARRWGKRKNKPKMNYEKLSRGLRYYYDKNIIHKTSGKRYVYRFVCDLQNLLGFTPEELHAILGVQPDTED
Procedure, shortened: as §1

SPDEF = target: T9, SPDEF (Homo sapiens, UniProt O95238 1-335); settings: protein: recombinant; tags: N-terminal GST; dsDNA, one strand shown
T9 sequence: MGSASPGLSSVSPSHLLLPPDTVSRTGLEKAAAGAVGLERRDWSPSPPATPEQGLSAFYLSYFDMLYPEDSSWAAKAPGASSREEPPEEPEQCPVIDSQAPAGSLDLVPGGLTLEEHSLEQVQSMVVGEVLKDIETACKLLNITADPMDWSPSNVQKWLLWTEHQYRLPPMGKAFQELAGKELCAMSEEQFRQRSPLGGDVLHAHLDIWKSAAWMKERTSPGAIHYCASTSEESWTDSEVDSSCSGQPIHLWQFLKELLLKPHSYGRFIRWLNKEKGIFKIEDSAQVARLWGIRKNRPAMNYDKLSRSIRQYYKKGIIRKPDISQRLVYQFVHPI
Procedure, shortened: as §1

ETV7 = target: T10, ETV7 (Homo sapiens, UniProt Q9Y603 1-341); settings: protein: recombinant; tags: N-terminal GST; dsDNA, one strand shown
T10 sequence: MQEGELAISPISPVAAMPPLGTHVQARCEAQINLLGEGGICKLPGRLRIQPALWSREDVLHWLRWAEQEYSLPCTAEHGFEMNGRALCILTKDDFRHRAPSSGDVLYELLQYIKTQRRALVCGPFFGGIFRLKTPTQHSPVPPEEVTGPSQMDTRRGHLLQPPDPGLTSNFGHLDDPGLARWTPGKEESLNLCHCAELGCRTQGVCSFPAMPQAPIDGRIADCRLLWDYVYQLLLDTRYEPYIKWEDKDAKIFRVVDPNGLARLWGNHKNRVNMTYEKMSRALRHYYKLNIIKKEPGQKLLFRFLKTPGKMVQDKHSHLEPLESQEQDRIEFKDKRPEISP
Procedure, shortened: as §1

ELF5 = target: T11, ELF5 (Homo sapiens, UniProt Q9UKW6-2 1-255); settings: protein: recombinant; tags: N-terminal GST; dsDNA, one strand shown
T11 sequence: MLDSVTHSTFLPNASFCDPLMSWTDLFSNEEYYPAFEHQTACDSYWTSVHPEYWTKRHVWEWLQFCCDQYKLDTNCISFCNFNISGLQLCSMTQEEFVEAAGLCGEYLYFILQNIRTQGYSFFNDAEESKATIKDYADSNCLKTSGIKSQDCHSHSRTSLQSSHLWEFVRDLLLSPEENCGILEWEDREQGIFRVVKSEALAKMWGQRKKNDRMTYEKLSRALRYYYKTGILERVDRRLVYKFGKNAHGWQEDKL
Procedure, shortened: as §1

ETV3 = target: T12, ETV3 (Homo sapiens, UniProt P41162-2 1-143); settings: protein: recombinant; tags: N-terminal GST; dsDNA, one strand shown
T12 sequence: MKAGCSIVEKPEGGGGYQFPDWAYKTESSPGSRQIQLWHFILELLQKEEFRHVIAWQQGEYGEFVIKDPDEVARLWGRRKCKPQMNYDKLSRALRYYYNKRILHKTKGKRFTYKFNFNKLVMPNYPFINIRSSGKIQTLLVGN
Procedure, shortened: as §1

ETV6 = ETV6 (Homo sapiens, UniProt P41212 1-452); settings: protein: recombinant; tags: N-terminal GST; dsDNA, one strand shown
Procedure, shortened: as §1

ETV1, sequence (P50549 whole entry): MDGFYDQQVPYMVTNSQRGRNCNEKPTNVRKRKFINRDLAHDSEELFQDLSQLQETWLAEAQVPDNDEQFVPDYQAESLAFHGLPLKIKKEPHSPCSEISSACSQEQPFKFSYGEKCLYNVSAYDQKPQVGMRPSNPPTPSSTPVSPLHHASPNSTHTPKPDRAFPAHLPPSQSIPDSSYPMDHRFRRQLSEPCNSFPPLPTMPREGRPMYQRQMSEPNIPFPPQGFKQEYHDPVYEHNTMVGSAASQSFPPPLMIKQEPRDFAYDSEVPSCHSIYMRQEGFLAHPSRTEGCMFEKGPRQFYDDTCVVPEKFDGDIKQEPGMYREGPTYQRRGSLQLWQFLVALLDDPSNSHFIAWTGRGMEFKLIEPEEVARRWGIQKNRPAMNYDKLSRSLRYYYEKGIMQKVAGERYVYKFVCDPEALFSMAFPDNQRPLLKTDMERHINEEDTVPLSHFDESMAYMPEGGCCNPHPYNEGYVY
HSF1, sequence (Q00613 whole entry): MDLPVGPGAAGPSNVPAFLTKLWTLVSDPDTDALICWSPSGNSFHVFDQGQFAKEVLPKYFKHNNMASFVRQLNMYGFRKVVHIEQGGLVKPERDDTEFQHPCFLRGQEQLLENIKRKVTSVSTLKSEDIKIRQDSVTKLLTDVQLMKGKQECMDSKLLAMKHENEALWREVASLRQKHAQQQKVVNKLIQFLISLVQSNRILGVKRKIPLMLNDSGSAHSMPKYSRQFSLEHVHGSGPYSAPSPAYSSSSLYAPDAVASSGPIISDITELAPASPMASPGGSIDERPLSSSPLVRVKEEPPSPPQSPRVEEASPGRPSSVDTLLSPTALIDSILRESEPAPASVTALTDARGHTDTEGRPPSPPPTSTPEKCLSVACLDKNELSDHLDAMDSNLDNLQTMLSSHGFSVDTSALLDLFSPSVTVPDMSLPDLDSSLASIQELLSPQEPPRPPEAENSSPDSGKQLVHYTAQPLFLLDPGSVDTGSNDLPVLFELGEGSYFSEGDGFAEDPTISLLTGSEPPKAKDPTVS
ELF4, sequence (Q99607 whole entry): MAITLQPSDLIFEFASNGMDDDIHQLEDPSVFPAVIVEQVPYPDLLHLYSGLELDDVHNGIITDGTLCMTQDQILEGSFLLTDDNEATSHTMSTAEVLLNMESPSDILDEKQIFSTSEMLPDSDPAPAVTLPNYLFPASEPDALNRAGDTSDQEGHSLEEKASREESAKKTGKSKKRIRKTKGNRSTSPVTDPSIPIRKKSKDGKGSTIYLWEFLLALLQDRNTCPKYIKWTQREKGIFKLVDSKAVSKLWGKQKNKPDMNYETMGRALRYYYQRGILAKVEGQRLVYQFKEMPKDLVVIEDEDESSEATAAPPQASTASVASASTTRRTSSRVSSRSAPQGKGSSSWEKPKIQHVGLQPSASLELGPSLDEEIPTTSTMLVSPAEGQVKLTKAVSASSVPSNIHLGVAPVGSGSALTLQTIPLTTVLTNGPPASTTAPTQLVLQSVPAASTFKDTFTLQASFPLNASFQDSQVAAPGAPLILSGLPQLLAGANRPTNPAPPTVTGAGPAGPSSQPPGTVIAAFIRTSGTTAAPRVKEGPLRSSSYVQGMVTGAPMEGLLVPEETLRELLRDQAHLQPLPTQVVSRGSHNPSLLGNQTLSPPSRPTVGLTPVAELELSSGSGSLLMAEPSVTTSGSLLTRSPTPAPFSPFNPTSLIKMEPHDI
ETV6, sequence (P41212 whole entry): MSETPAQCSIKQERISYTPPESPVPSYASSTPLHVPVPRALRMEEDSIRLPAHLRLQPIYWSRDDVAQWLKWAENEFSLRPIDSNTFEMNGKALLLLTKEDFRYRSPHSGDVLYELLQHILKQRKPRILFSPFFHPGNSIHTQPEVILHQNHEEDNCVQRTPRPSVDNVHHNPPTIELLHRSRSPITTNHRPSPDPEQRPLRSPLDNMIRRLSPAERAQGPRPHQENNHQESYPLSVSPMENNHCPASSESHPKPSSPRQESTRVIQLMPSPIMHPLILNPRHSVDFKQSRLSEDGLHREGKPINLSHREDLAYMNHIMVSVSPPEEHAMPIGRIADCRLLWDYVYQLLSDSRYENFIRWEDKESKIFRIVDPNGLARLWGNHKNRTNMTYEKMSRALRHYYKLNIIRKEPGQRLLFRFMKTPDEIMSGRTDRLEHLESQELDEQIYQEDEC
CRX, sequence (O43186 whole entry): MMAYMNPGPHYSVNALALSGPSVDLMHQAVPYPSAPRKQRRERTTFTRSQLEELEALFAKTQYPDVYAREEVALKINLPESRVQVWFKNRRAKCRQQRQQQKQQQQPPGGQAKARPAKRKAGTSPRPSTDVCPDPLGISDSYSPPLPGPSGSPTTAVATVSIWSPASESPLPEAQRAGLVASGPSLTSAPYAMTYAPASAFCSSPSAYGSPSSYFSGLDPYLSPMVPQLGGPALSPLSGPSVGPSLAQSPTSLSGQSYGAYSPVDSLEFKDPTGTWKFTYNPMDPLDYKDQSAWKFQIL
ETV5, sequence (P41161 whole entry): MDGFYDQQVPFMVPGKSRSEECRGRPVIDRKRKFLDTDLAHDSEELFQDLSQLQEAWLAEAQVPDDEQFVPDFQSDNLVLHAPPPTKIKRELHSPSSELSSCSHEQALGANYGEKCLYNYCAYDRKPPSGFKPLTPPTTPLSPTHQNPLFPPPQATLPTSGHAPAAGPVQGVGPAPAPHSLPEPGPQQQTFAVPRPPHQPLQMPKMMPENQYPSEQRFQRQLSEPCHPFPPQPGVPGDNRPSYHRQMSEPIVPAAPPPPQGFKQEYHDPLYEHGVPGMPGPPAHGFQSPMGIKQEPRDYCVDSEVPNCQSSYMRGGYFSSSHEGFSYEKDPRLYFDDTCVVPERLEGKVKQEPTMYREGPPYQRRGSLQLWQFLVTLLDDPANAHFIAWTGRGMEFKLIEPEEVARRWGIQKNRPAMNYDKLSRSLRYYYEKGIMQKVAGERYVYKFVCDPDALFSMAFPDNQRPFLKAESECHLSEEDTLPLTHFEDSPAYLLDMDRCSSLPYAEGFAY

## ACCTCT
FEV
  binding signal: 1.3 fold enrichment (6-mer frequency, TF over GST control)
ETV5
  binding signal: 1.31 fold enrichment (6-mer frequency, TF over GST control)
HSF1
  binding signal: 1.18 fold enrichment (6-mer frequency, TF over GST control)
SPIC
  binding signal: 1.47 fold enrichment (6-mer frequency, TF over GST control)
ELF4
  binding signal: 1.33 fold enrichment (6-mer frequency, TF over GST control)
ELK4
  binding signal: 1.29 fold enrichment (6-mer frequency, TF over GST control)
ETV2
  binding signal: 1.35 fold enrichment (6-mer frequency, TF over GST control)
ELF3
  binding signal: 1.51 fold enrichment (6-mer frequency, TF over GST control)
CRX
  binding signal: 1.19 fold enrichment (6-mer frequency, TF over GST control)
ETV1
  binding signal: 1.3 fold enrichment (6-mer frequency, TF over GST control)
ERF
  binding signal: 1.52 fold enrichment (6-mer frequency, TF over GST control)
ETV3L
  binding signal: 1.32 fold enrichment (6-mer frequency, TF over GST control)
ETS2
  binding signal: 1.23 fold enrichment (6-mer frequency, TF over GST control)
SPDEF
  binding signal: 1.4 fold enrichment (6-mer frequency, TF over GST control)
ETV7
  binding signal: 1.48 fold enrichment (6-mer frequency, TF over GST control)
ELF5
  binding signal: 1.34 fold enrichment (6-mer frequency, TF over GST control)
ETV3
  binding signal: 1.4 fold enrichment (6-mer frequency, TF over GST control)
ETV6
  binding signal: 1.39 fold enrichment (6-mer frequency, TF over GST control)
